Rows were chosen to be rich in hits. Some 12% of all compounds tested hit in one or more screens of this group.
G9a inh: qHTS Assay for Inhibitors of Histone Lysine Methyltransferase G9a. Histone-lysine N-methyltransferase EHMT2 (Homo sapiens), Q96KQ7. G9a H3K9 monomethylation, AlphaScreen, 2 h. Potency, µM (series often up to 102 µM), for inactives: at the top dose activity, negative = inhibition, most hits filed as inhibitors. actives 8.8% (n = 350,000). AID 504332, 2011; further: on the % scale 0 is the no-effect control and ±100 the full control effect; nearly all actives have a fitted effect of over 75% in size
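AlphaScreen detection with an anti-monomethyl H3K9 antibody quantified product after a 2 h room-temperature reaction containing 500 nM biotinylated H3K9 peptide, 20 µM SAM and 20 nM enzyme, which had been preincubated 15 min with compound.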
Sfp PPTase inh: qHTS Assay for Inhibitors of Bacillus subtilis Sfp phosphopantetheinyl transferase (PPTase); actives 3.5% (n = 310,000); Biochemical Sfp PPTase activity, qHTS; Potency, µM, for inactives: largest response in the series, negative = inhibition, actives largely listed as inhibitors;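 further: the enzyme is Sfp with the accession as filed and its product quenches rhodamine fluorescence; 0% = enzyme reaction without inhibitor and -100% = no enzyme wells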
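Fluorescence-quenching assay with 15 nM Sfp, 5 uM rhodamine-CoA and 12.5 uM BHQ-2-labelled ybbR peptide in pH 7.6 Hepes/MgCl2 buffer. Enzyme was pre-incubated with compound for 15 min at room temperature. Rate was taken from the 30-min fluorescence change (525/598 nm).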
BAZ2B inh: qHTS Assay for Inhibitors of BAZ2B. Bromodomain adjacent to zinc finger domain protein 2B (Homo sapiens), Q9UIF8. AlphaScreen BAZ2B-H3K14Ac peptide displacement. actives 4.4% (n = 360,000). Potency, µM (series often up to 114 µM), inactives show at the highest dose activity change, negative = inhibition, most hits filed as inhibitors. AID 504333, 2011; further: on the % scale 0 is the no-effect control and ±100 the full control effect; nearly all actives have a fitted effect of over 60% in size
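BAZ2B (50 nM) with biotin-H3(5-23)K14Ac peptide (50 nM) in PBS pH 7.4, 0.01% Tween-20, preformed 30 min, then compound 30 min at room temperature; top concentration 110uM. AlphaScreen streptavidin donor/nickel chelate acceptor beads (10 ug/mL final), 20 min dark, signal read.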
HP1b chromo inh: HTS for Inhibitors of HP1-beta Chromodomain Interactions with Methylated Histone Tails; AlphaScreen HP1-beta / biotin-H3K9me3 peptide binding; Potency, µM (doses to about 114 µM), for inactives: at the top dose activity change, negative = inhibition, usual class: inhibitors; actives 0.56% (n = 390,000); further: nearly all actives have a fitted effect of over 70% in size
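Compound inhibition of the preformed complex between 50 nM HP1-beta and 50 nM biotinylated H3K9me3 peptide was read by AlphaScreen. Buffer was PBS pH 7.4 with 0.01% Tween-20. Incubations ran 30 min at room temperature, with 10 ug/mL donor/acceptor beads.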
JMJD2A Tudor inh: qHTS Assay for Inhibitors of JMJD2A-Tudor Domain; Lysine-specific demethylase 4A (Homo sapiens), O75164; AlphaScreen JMJD2A-Tudor / H3K4me3 peptide binding; Potency, µM (titrated, usually from 114 µM), for the others: top-dose activity change, negative = inhibition, usual class: inhibitors; actives 4.4% (n = 390,000); AID 504339, 2011; further: on the % scale 0 is the no-effect control and ±100 the full control effect; nearly all actives have a fitted effect of over 50% in size
Target sequence (O75164 whole entry, looked up, the tested form may be a part): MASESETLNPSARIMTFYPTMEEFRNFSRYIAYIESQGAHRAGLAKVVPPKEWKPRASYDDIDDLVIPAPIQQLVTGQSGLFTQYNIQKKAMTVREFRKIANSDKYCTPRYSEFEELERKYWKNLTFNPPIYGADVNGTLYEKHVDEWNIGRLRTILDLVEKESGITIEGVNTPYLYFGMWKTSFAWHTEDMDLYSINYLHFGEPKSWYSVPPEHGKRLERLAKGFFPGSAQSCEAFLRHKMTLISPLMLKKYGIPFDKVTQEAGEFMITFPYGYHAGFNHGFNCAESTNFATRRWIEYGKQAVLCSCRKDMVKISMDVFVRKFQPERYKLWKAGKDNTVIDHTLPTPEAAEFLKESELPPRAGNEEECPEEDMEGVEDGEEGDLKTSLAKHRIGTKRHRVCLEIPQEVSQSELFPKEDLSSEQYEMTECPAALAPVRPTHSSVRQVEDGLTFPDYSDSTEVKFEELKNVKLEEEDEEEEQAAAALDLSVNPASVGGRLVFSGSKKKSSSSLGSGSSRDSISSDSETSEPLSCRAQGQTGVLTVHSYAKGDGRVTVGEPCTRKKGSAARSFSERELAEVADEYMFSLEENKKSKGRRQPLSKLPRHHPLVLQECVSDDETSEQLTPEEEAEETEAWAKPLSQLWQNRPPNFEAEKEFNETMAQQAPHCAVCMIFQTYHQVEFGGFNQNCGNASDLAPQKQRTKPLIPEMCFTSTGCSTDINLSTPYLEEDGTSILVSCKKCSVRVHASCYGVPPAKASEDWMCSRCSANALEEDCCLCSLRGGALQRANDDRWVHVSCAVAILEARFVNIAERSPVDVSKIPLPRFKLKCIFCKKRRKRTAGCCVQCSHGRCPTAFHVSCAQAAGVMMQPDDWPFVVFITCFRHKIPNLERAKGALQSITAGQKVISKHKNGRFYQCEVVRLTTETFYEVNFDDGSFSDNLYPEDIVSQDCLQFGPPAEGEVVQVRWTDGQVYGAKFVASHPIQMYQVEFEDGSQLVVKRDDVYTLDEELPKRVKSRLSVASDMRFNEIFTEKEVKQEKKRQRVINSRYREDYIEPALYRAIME
* = called active by the depositor; ? = inconclusive; . = no result shown; [ ] = another dose, or the depositor's remark. The call rests on the fitted dose curve; in most records, active means well fitted curve in the direction sought with a large enough effect; inconclusive means small, poorly fitted or top-dose-only effect, or another doubt; inactive means no such curve, though single readings can be large; an effect the other way counts as inactive or inconclusive. Potency means the concentration at half of the fitted maximal effect.

SMILES	G9a inh	Sfp PPTase inh	BAZ2B inh	HP1b chromo inh	JMJD2A Tudor inh
COc1ccc(/C=C(\CC(=O)O)c2nc3ccccc3o2)cc1	1.7%	-11.8%	-5.8%	24.0%	-6.3%
CC1=C(C(=O)OCC(C)C)C23C(=O)c4ccccc4C2(O1)OC(N)=C3C#N (centres undefined)	19.3%	10.1%	-5.8%	7.6%	-27.6%
CCOc1ccc(CN2CCc3nc(Nc4ccc(OC)cc4OC)ncc3C2)cc1	?	.	-37.0%	-36.1%	50.1µM*
S=c1[nH]ncc2ccccc12	44.7µM*	-17.8%	7.0%	24.8%	50.1µM*
CCOC(=O)c1sc(N/N=C/c2ccccc2)nc1C	2µM*	35.5µM*	-6.1%	-36.1%[57 µM]	?
COC(=O)c1c(NC(=O)C2CCCO2)sc2c1CCC2 (centres undefined)	-9.7%[59 µM]	-15.6%	-4.2%	1.5%	-17.0%
O=C(CN1CCCCC1)Nc1c2c(nc3ccccc13)N(c1ccccc1)CC2	14.1µM*	-23.9%	56.2µM*	?	?
Cc1ccc(C(=O)NC(=S)NCc2ccco2)cc1	44.7µM*	-23.4%	?	-13.7%	?
CC(C)NS(=O)(=O)c1ccc(NC(=O)Cc2cccs2)cc1	11.5%[59 µM]	19.6%	8.6%	2.6%	-6.1%
CC(=O)c1ccc(OCC(O)CN2CCN(c3ccccn3)CC2)cc1 (centres undefined)	56.2µM*	4.9%	-36.5%	88.6%	?
COc1ccc(N2C(=O)CC(Sc3nc4ccccc4s3)C2=O)cc1OC (centres undefined)	31.6µM*	-22.6%	-18.5%	30.4%	-13.8%
O=C(Nc1ccc(-c2n[nH]c(=S)o2)cc1)c1ccccc1Cl	1.78µM*	-3.2%	-3.9%	16.9%	-15.1%
N#CC(c1ccccc1)N(CCCCl)C(=O)c1ccccc1 (centres undefined)	44.7µM*	-3.3%	5.4%	62.6%	3.3%
CCCOc1ccc(C(=O)Nc2ccc(S(=O)(=O)N3C[C@@H]4C[C@@H](C3)c3cccc(=O)n3C4)cc2)cc1	3.7%[0.501 µM]	.	-25.4%	8.9%	-29.0%
O=S(=O)(NCc1ccccn1)c1cc(Cl)ccc1Cl	79.4µM*	-10.6%	-7.3%	22.2%	-6.9%
N/C(=N\OC(=O)c1cc(Br)ccc1Cl)c1ccccn1	56.2µM*	-5.2%	2.5%	51.2%	12.7%
CCN1/C(=C2\OC(=S)N(C)C2=O)Sc2ccccc21	-29.3%	2.3%	-5.7%	53.8%	3.4%
CNc1ncnc2c1ncn2[C@H]1C[C@H](OP(=O)(O)O)[C@H](COP(=O)(O)O)O1	.	28.2µM*	.	.	.
CCOC(=O)N1CCC(NC(=O)CSCc2nc(-c3ccc(OC)c(OC)c3)oc2C)CC1	-38.0%	9.5%	-4.4%	25.7%	-19.8%
COC(=O)c1ccc2nc(C)cc(Nc3ccc(O)cc3)c2c1	?	.	-15.5%	14.9%	-30.8%
COC(=O)C(NS(=O)(=O)c1ccc(C)cc1)c1ccccc1 (centres undefined)	0.4%	4.9%	2.6%	11.3%	-2.1%
O=C(O)CC(NCc1ccco1)C(=O)OCCCl (centres undefined)	7.94µM*	-46.1%	?	-3.3%	28.2µM*
COc1cc(/C=N/NC(=S)Nc2cccc(S(=O)(=O)N(C)C)c2)cc(OC)c1O	3.5%[59 µM]	-1.8%	-32.2%	23.5%	-16.6%
Cc1ccc(Nc2nc(N)nc(CSc3nc4ccccc4s3)n2)cc1	-11.7%[59 µM]	0.0%	?	7.4%	?
CC(C(Sc1ccccc1N)c1ccccc1)[N+](=O)[O-] (centres undefined)	3.16µM*	3.98µM*	-36.1%	?	20µM*
N#Cc1c(N)[nH]c(=S)c(C#N)c1-c1ccccc1	1.12µM*	39.8µM*	.	-4.9%	?
N#Cc1c(-n2ncnc2-c2cccc(Br)c2)sc2c1CCCCC2	0.3%[59 µM]	.	-10.9%	-9.5%	?
CCSc1n[nH]c2nc3c(c(=O)n12)C1(CCCC1)Cc1ccccc1-3	21.1%[0.501 µM]	8.8%	-6.4%	30.7%	0.4%
CCC(C)NC(=O)N1c2ccccc2Sc2ccccc21 (centres undefined)	44.7µM*	-2.4%	-28.2%	4.9%	?

Bioassay records deposited in PubChem by National Center for Advancing Translational Sciences (NCATS).
